# Shown are actives, neighbours in structure and some others; about 4.1% of the full set was active somewhere.
# NALP1 inh = NALP1 inflammasome inhibitors in reconstituted yeast, colorimetric, S. cerevisiae, triplicate retest; inhibition, % at 10 µM; S. cerevisiae NALP1/ASC/caspase-1 growth, X-gal OD620, 72 h; 280,000 tested, 0.61% active; in the data active = inhibition mostly above about 24%, no sharp cut-off; inactive = mostly below about 32%
# NALP3 yeast inh = NALP3 inflammasome inhibitors in reconstituted yeast, primary screen, luminescence, uHTS; Yeast reconstituted NLRP3/ASC/caspase-1, beta-gal luminescence, 24 h; inhibition, % at 10 µM; 330,000 tested, 0.39% active; AID 2825, 2010;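 active = inhibition of 50% or more; inactive = inhibition below 50%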;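 also: plate controls were induced DMSO wells for no effect and uninduced yeast grown without galactose for full effect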
# tim23-1 inh = growth inhibitors of tim23-1 mutant yeast, primary screen, luminescence, uHTS; S. cerevisiae tim23-1 growth, BacTiter-Glo luminescence, 24 h; inhibition, % at 20 µM; 330,000 tested, 1.3% active;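 active = growth inhibition of the mutant yeast at or above 50%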;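 also: temperature-sensitive mutant grown at 25 °C; plate controls were DMSO-treated mutant yeast for no effect and medium wells lacking yeast for full effect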
# tim10-1 inh = growth inhibitors of tim10-1 mutant yeast, primary screen, luminescence, uHTS. S. cerevisiae tim10-1 ts strain growth, BacTiter-Glo, 24 h. inhibition, % at 20 µM. 330,000 tested, 2.2% active. AID 463190, 2010;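 active = inhibition of at least 40%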;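 also: mutant grown at 25 °C; 0% = DMSO wells with yeast and 100% = wells holding no yeast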
# TIM10 inh = growth inhibitors of isogenic TIM10 control yeast, primary screen, counter-screen for tim10-1 yeast inhibitor project, luminescence, uHTS | S. cerevisiae TIM10 strain growth, BacTiter-Glo luminescence, 24 h | inhibition, % at 10 µM | 330,000 tested, 1.4% active;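 active = inhibition of 40% or more at the single tested concentration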;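 also: wild-type TIM10 isogenic control strain grown at permissive 25 °C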
# TIM10 conf = growth inhibitors of wild-type TIM10 yeast, confirmation, counter-screen for tim10-1 synthetic lethality project, single concentration, luminescence, S. cerevisiae; shares compounds with TIM10 inh; S. cerevisiae tim10 strain growth, BacTiter-Glo luminescence, 24 h; inhibition, % at 10 µM; 4,600 tested, 63% active; AID 463215, 2010;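 active = inhibition of yeast growth at or above a set limit in either of two replicates at 10 µM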;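 also: this counterscreen used the strain with wild-type TIM10; 0% = yeast with DMSO and 100% = medium wells lacking yeast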
# tim23-1 confirm = tim23-1 mutant yeast growth inhibitors, confirmation, luminescence, single concentration | inhibition, % at 20 µM | AID 463218, 2010 | S. cerevisiae tim23-1 growth, BacTiter-Glo luminescence, 24 h | 4,400 tested, 83% active | shares compounds with tim23-1 inh;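 active = inhibition above about 39% in either of two replicate wells at 20 µM, limit read from the data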;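 also: temperature-sensitive tim23-1 mutant grown at 25 °C; 0% = DMSO wells with yeast and 100% = medium wells without yeast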
# Active calls of the source: *; x = no result given.
SMILES,NALP1 inh,NALP3 yeast inh,tim23-1 inh,tim10-1 inh,TIM10 inh,TIM10 conf,tim23-1 confirm
CCN1C[C@]2(C)CC[C@H](OC)[C@]34C2[C@H](OC(C)=O)[C@@]2(OCO[C@@]25C[C@H](OC)[C@H]2C[C@]3(O)C5[C@H]2OC)[C@@H]14,13.8,-5.0,3.0,1.7,-1.7,x,x
Cc1nc2ccccc2c(=O)n1/N=C/c1cc(Br)cc(Br)c1O,x,12.5,83.5*,39.1,73.0*,25.2,88.9*
Cc1ccc(-c2nn(Cc3ccccc3)cc2C=O)cc1C,x,22.6,52.6*,31.1,52.1*,55.4*,58.4*
CN(C)CC1CCCCC1OC(=O)Cc1ccc(Cl)c([N+](=O)[O-])c1 (stereo unspecified),0.2,5.3,2.9,-4.2,4.4,x,x
CN1C(C(=O)N2CCC3(CC2)OCCO3)=CC(c2ccc(F)cc2)=NS1(=O)=O,8.2,4.4,18.7,15.3,-0.5,x,x
COc1cccc(OCc2cc(C(=O)N3C[C@H]4C[C@@H](C3)c3cccc(=O)n3C4)no2)c1,2.8,7.9,-2.3,4.4,-6.7,x,x
CN1C2CCC1CC(=NO)C2,-4.0,13.4,-17.9,-9.4,-3.2,x,x
N#C/C=C/C#N,x,-5.3,-17.9,-4.5,6.1,x,x
CC1CCCC(C)N1/N=C/c1c[nH]c2ccc(Br)cc12 (stereo unspecified),65.2*,5.4,11.4,34.1,42.0*,-38.2,x
COC(=O)[C@@H]1[C@@H](C(=O)OC)C2(c3ccccc3-c3ccccc32)N(c2ccc(Cl)cc2)N1C#N,-5.0,9.1,25.6,33.4,21.3,x,x
CC(=O)O[C@H]1CC[C@@]2(C)C(=CC(=O)C3C2CC[C@@]2(C)C3C[C@H](OC(C)=O)[C@@H]2OC(C)=O)C1 (stereo partly specified),x,15.0,5.3,8.0,4.3,x,x
Cn1cccc1/C=C1/C(=O)NC(=S)N(Cc2ccc(F)cc2)C1=O,x,19.1,-4.5,-9.7,84.3*,85.7*,x
O=c1[nH]c(=S)n(CCC2=CCCCC2)c(O)c1/C=N/N1CCOCC1,4.9,10.5,52.0*,37.2,36.1,x,36.8*
O=S(=O)(NC1CCCC1)OCC(Cl)(Cl)Cl,5.9,-0.4,29.2,6.9,9.5,x,x
O=c1c2ccccc2nc(/C=C/c2ccccc2)n1-c1ccccc1O,15.5,16.2,50.8*,24.8,18.2,x,44.2*
CN(C)c1ccc(C=C(C#N)C#N)cc1,20.9,31.4,19.7,32.5,12.0,x,x
Cc1nc2ccc(Cl)cc2c(-c2ccccc2)c1C(=O)O,23.6,1.6,7.8,6.0,-5.7,x,x
CCC(C)NC(=O)c1c(N)n(CCCOC)c2nc3ccccc3nc12 (stereo unspecified),-8.0,10.7,52.5*,39.2,25.2,x,48.1*
Cn1c(=O)cc(OCCCC(=O)N2CCC3(CC2)OCCO3)c2ccccc21,-27.5,10.1,5.7,4.0,8.2,x,x
COc1cc(C=C2C(=O)NC(=O)NC2=O)ccc1O,-10.9,0.1,-0.3,4.2,94.3*,-4.2,x
CC(C)(C)N(NC(=O)c1ccccc1)C(=O)c1ccccc1,21.0,3.6,-10.3,-3.2,40.2*,-2.6,x
Cc1ccccc1-n1c(/C=C/c2ccccn2)nc2ccccc2c1=O,-4.7,18.2,51.9*,33.8,7.4,x,43.1*
Ic1ccccc1CN[C@@H]1C2CCN(CC2)[C@@H]1C(c1ccccc1)c1ccccc1,x,25.9,13.8,15.3,27.6,x,x
CC1C(OC(=O)CCC(=O)NC(C)(C)CO)O[C@H]2OC3(C)CC[C@H]4[C@H](C)CCC1C24OO3 (stereo partly specified),30.1,-11.4,11.2,18.3,19.2,x,x
O=C(CSC1c2ccccc2-c2ccccc21)N/N=C/c1ccccc1O,0.0,23.8,52.3*,29.5,47.1*,58.4*,58.4*
O=S(=O)(NC1CCCCCCC1)OCC(Cl)(Cl)Cl,12.1,39.6,50.4*,26.9,26.3,x,59.1*
CN1CCc2cc3c(c4c2C1Cc1ccccc1-4)OCO3 (stereo unspecified),21.9,39.3,67.2*,33.3,28.2,x,67.3*
Cc1ccc(Oc2cc(NN3CCCCC3)c([N+](=O)[O-])cc2[N+](=O)[O-])c([N+](=O)[O-])c1,8.2,22.9,16.6,11.2,14.5,x,x

# Assay outcomes: PubChem, Sanford-Burnham Center for Chemical Genomics
